Hits are enriched below; roughly 3.4% of the tested compounds scored in any of these assays.
miR122 inh: inhibitors of miR-122 in Huh7 cells | Huh7 miR-122 Renilla luciferase sensor, 48 h; neutral wells = 0, positive control = 100 | activation (reporter increase), % at 12.5 µM | 340,000 tested, 0.3% active | AID 602342;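 active means mean replicate activation score at least 90 and every replicate individually at or above 90; inconclusive means only one of the two criteria met; inactive means neither criterion met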;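 further: higher luciferase means less miR-122 activity so hits act as miR-122 inhibitors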
Wnt act: activators of Wnt/beta-catenin signaling; 300,000 tested, 1.2% active; Wnt/beta-catenin reporter cell assay, activator, plate reader; activation, % at 9.35 µM; in the data active means activation above about 30%, passing the limit was not always enough; inconclusive means no clear call, values can overlap the other calls;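 further: 0% = neutral control wells and 100% = positive control wells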
esBAF inh: blocks esBAF chromatin remodeling in mouse ES cells. reporter increase, % at 12.5 µM. Bmi1-luciferase knock-in reporter, 24 h; 100% = twice the neutral-well signal. 350,000 tested, 2% active. AID 602393; in the data active means activation above about 40%; inconclusive means no clear call, values can overlap the other calls;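 further: 0% = median of the plate's neutral control wells and 100% = double that signal; a rise in the Bmi1 reporter signal indicates esBAF inhibition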
MITF TRPM1 HTS: activators of MITF-driven TRPM1 promoter activity in SK-MEL-5 cells; SK-MEL-5 TRPM1-promoter luciferase, 24 h; % of positive control, neutral wells = 0; 300,000 tested, 0.75% active; activation, % at 12.5 µM;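 active means mean activation of at least 80% with every replicate also reaching 80%; inconclusive means mean reaches 80% but some replicate falls short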;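 further: 0% = neutral control wells and 100% = parthenolide positive control wells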
Env fusion inh: blocks HIV Env-driven cell-cell fusion. HeLa-JRFL Env/CEM21 cell fusion, luciferase. inhibition, % at 12.3 µM. 360,000 tested, 1.1% active;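 active means mean replicate inhibition score of at least 50 and every replicate individually at or above 50; inconclusive means only one of the two criteria met; inactive means mean below 50 and not all replicates reaching 50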;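 further: 0% = plate neutral controls and 100% = maraviroc near 300 nM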
esBAF Ring1 qPCR: confirmation of esBAF inhibitors: Ring1 de-repression in mouse ESCs | shares compounds with esBAF inh | 550 tested, under 10 active | fold change at 33 µM | mouse ESC E14, Ring1 mRNA RT-qPCR fold change;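 active means Ring1 gene expression raised more than 2-fold over untreated cells in both replicates at either tested dose; inconclusive means only one replicate above 2-fold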;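 further: Ring1 transcript normalised to actin housekeeping signal by TaqMan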
Fgf4 repress: esBAF inhibition confirmed by Fgf4 repression. shares compounds with esBAF inh. mouse ESC E14, Fgf4 mRNA qPCR fold change; active compounds read low. Fgf4 expression fold change at 33 µM. 550 tested, 4% active;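 active means Fgf4 expression under 0.8 fold of control in both repeat measurements at one or both tested doses; inconclusive means under 0.8 fold in just a single repeat measurement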;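 further: Fgf4 transcript normalised to actin in duplex TaqMan qPCR; cells exposed to compound for 24 h before lysis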
esBAF Bmi1 qPCR: confirmation of esBAF inhibitors: Bmi1 de-repression in mouse ESCs. fold change at 33 µM. mouse ESE14 ES cells, Bmi1 mRNA qPCR fold; active compounds read high. 550 tested, under 10 active. shares compounds with esBAF inh;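 active means Bmi1 expression fold change above 6 at either tested concentration, seen in replicate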;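 further: higher fold means more Bmi1 de-repression and stronger esBAF inhibition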
A549 tox SP: kills or reduces viability of A549 cells; shares compounds with esBAF inh; A549 cytotoxicity, plate reader; cell viability change % (negative = cytotoxic), % at 25 µM, hits read low; 550 tested, under 10 active; AID 743188; call rule not given here
HepG2 cytotox SP: kills or reduces viability of HepG2 cells; HepG2 cytotoxicity, plate reader; active compounds read low; shares compounds with esBAF inh; activity change, negative = inhibition, % at 25 µM; 550 tested, 4% active; in the data active means activity change below about -50%
HEK293 tox SP: HEK293 cell cytotoxicity at single point; shares compounds with esBAF inh; plate reader; activity change, negative = inhibition, % at 25 µM, hits read low; 550 tested, 3% active; AID 743190; in the data active means activity change below about -38%, passing the limit was not always enough
Starred values were filed as active, the others as inactive; [ ] = another dose, or the depositor's remark.

Screening COc1cccc(S(=O)(=O)N2CC[C@@H]3[C@H](CO)Nc4ccc(-c5ccc(C#N)cc5)cc4[C@@H]32)c1 returned miR122 inh 2.0[16.7 µM] and esBAF inh 7.3.
CO[C@@H]1CN(C)C(=O)c2cc(NC(=O)C3CCCC3)ccc2OC[C@H](C)N(C(C)=O)C[C@@H]1C was read as miR122 inh 0.2[16.7 µM], esBAF inh -1.5 and Env fusion inh -7.3[16.7 µM].
`O=C1NCCC/C1=N/Nc1cc(F)ccc1F` gave Wnt act -2.4, esBAF inh 60.1*, MITF TRPM1 HTS 57.1, Env fusion inh -14.0, esBAF Ring1 qPCR 0.824, Fgf4 repress 0.882, esBAF Bmi1 qPCR 1.35, A549 tox SP -11.8, HepG2 cytotox SP -54.9* and HEK293 tox SP -21.1.
`O=C(NC(=S)Nc1ccccc1N1CCOCC1)c1ccccc1F` gave miR122 inh 5.8, Wnt act 3.9, esBAF inh 1.9 and MITF TRPM1 HTS 61.5.
For CCCNC(=O)[C@@H]1[C@@H](CO)[C@@H]2Cn3c(ccc(/C=C/c4ccccc4)c3=O)[C@H]1N2C(=O)c1cccnc1 the results were miR122 inh 7.1[16.7 µM] and esBAF inh -2.7.
Screening Cc1noc(C)c1NC(=O)Nc1ccc2c(c1)C(=O)N([C@@H](C)CO)C[C@H](C)[C@@H](CN(C)S(=O)(=O)c1ccccc1)OCCCC[C@H](C)O2 returned miR122 inh -2.0[16.7 µM], esBAF inh 1.8 and Env fusion inh -63.1[16.7 µM].
`CN(C)C(=O)c1ccc(NC(=O)CSc2nnc(-c3ccc4c(c3)OCO4)o2)cc1` gave miR122 inh -0.9, Wnt act -0.4, esBAF inh 1.5, MITF TRPM1 HTS 2.2 and Env fusion inh -12.0.
`Cc1cc2oc(=O)cc(CN(C)Cc3ccccc3F)c2cc1Cl` gave Wnt act 9.0, esBAF inh 63.7*, MITF TRPM1 HTS 60.0, Env fusion inh -7.4, esBAF Ring1 qPCR 1.3, Fgf4 repress 0.653*, esBAF Bmi1 qPCR 1.5, A549 tox SP 3.5, HepG2 cytotox SP -0.9 and HEK293 tox SP -2.1.
`COc1ccc(Cl)c(-c2cc(C(=O)Nc3ccc(F)cc3)[nH]n2)c1` gave miR122 inh 7.0, Wnt act 2.1, esBAF inh 68.8*, Env fusion inh -68.4, esBAF Ring1 qPCR 1.35, Fgf4 repress 0.847, esBAF Bmi1 qPCR 1.51, A549 tox SP 10.5, HepG2 cytotox SP 11.9 and HEK293 tox SP 10.5.
Screening Cc1ccc2c3c([nH]c2c1C)-c1nonc1CC3 returned miR122 inh -3.7, Wnt act 11.3, esBAF inh 54.6*, MITF TRPM1 HTS 46.8, Env fusion inh -413.4, esBAF Ring1 qPCR 1.22, Fgf4 repress inconclusive, esBAF Bmi1 qPCR 1.75, A549 tox SP -3.3, HepG2 cytotox SP -33.6 and HEK293 tox SP -24.1.
COCC(=O)N(C)C[C@H]1Oc2cc(-c3ccccc3F)ccc2S(=O)(=O)N([C@@H](C)CO)C[C@H]1C was read as miR122 inh -55.2[16.7 µM], esBAF inh -2.1 and Env fusion inh -23.7[16.7 µM].
Screening CCOC(=O)C1=C(C)N(C[C@@H]2CC[C@@H](Cc3ccc(-c4ccccc4)cc3)O2)C(=O)NC1C1CC1 (stereo partly specified) returned Wnt act -4.1, esBAF inh 1.7, MITF TRPM1 HTS -2.4 and Env fusion inh inconclusive.
`CNC[C@H]1OCCCC[C@@H](C)Oc2ccc(NS(=O)(=O)c3ccc(C)cc3)cc2C(=O)N([C@H](C)CO)C[C@H]1C` gave miR122 inh -5.7[16.7 µM], esBAF inh -4.7 and Env fusion inh 27.2[16.7 µM].
`Cc1cc(C)cc(-c2nc(-c3ccncc3)no2)c1` gave miR122 inh -2.4, Wnt act 6.8, esBAF inh inconclusive, MITF TRPM1 HTS 66.9 and Env fusion inh -31.4.

Assay outcomes deposited in PubChem by Broad Institute.
